A selection: hits, their analogues and other compounds. The true share with any hit is near 18%.
PLK1 PBD inh: inhibitors of human PLK1 polo-box domain binding; actives 2.8% (n = 360,000); Plk1 PBD binding of FITC phosphopeptide, fluorescence polarization; P53350; Potency, µM, for inactives: max response, negative = inhibition, usual class: inhibitors; AID 720504; note: series mostly up to about 57 µM; nearly all actives have a fitted effect of over 65% in size
GCN5L2 inh: blocks human GCN5L2 histone acetyltransferase | GCN5L2 HAT assay, ThioGlo1 CoA-SH fluorescence | Potency, µM (top dose mostly 58.9 µM), for the others: at the top dose activity change, negative = inhibition, hits mostly inhibitors | AID 504327 | actives 0.21% (n = 390,000) | Q92830
Target sequence (Q92830 whole entry, looked up): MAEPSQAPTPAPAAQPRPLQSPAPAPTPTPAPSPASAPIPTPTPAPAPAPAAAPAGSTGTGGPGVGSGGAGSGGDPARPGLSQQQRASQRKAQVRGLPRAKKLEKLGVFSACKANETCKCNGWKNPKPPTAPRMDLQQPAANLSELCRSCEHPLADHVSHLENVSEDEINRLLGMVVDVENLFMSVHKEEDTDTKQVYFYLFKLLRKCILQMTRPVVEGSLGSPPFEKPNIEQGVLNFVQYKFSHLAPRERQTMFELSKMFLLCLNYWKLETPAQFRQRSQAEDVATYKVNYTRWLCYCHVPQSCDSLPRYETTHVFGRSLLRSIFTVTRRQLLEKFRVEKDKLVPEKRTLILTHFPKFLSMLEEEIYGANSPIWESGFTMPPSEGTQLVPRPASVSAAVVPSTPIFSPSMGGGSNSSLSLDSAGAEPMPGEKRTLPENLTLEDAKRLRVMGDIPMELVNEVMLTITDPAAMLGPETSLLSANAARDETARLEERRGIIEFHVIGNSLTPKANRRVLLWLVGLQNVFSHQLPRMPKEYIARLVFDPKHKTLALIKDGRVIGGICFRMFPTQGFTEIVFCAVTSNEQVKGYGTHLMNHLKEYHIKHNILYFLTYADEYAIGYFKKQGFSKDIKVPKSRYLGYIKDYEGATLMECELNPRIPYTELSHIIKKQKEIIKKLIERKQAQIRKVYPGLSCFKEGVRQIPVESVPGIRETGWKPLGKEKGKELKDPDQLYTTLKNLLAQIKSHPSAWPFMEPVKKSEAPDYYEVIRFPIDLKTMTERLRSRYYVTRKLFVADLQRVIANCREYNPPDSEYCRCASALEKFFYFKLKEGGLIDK
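ThioGlo1-coupled HAT assay: 20nM GCN5L2, 70uM acetyl-CoA, 75uM H3(1-25) peptide, pH 7.5. Fluorescence read at 340/540nm at start and after 20 min at room temperature.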
TDP1 cell CPT: DT40-hTDP1 cell growth loss with CPT | chicken DT40 Tdp1-/-;hTDP1 cells + 20 nM CPT, ATP luminescence, 48 h | Potency, µM (highest dose often 46.2 µM), for the others: at the top dose activity change, negative = growth inhibition, actives largely listed as inhibitors | actives 12% (n = 420,000) | AID 686979; note: nearly all actives have a fitted effect of over 55% in size
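Chicken DT40 Tdp1-/- cells complemented with human TDP1, 400 cells/well, exposed to compounds plus 20 nM camptothecin for at least 48 h at 37 C; viability read as ATP content by CellTiter-Glo luminescence.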
VDR inhibitor: inhibitors of human vitamin D receptor; P11473; VDR-SRC2-3 peptide fluorescence polarization, 2 h; Potency, µM, without a hit: max response, negative = inhibition, actives largely listed as inhibitors; actives 0.93% (n = 400,000)
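VDR–SRC2-3 interaction, FP format. Cmpds 23 nl via pintool, brief spin, 2 h ambient incubation.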
TDP1 cell noCPT: qHTS for Inhibitors of human tyrosyl-DNA phosphodiesterase 1 (TDP1): qHTS in cells in absence of CPT; Potency, µM (series often up to 46.2 µM), inactives show at the highest dose activity change, negative = growth inhibition, hits mostly inhibitors; actives 15% (n = 420,000); DT40 Tdp1-/- hTDP1 cells, no CPT, ATP luminescence, 48 h; AID 686978, 2013; note: nearly all actives have a fitted effect of over 55% in size
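Growth kinetics read by CellTiter-Glo luminescence after ≥48 hr at 37 °C. Cells: DT40 Tdp1-/- stably carrying human TDP1, 400 per well, compound exposure in the absence of CPT (DMSO vehicle).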
TDP1 inh: inhibitors of human tyrosyl-DNA phosphodiesterase TDP1 | actives 0.28% (n = 350,000) | Q9NUW8 | AID 485290 | Potency, µM (doses to about 130 µM), without a hit: at the top dose activity change, negative = inhibition, actives largely listed as inhibitors | recombinant TDP1, AlphaScreen DNA substrate cleavage; note: nearly all actives have a fitted effect of over 40% in size
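Recombinant human Tdp1 (E. coli-expressed, 1 nM final) preincubated with compounds 15 min at room temperature, then 5'-biotin/3'-phosphotyrosine-FITC DNA substrate (15 nM final) added for 5 min. AlphaScreen beads (10 ug/ml final) added 10 min; cleavage lowers signal.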
Active calls of the source: *; ? = inconclusive; nt = not tested or not shown; ! = a repeat was not active; [ ] = remark or other dose. Calls come from the whole dose curve; as a rule, active = well fitted curve in the direction sought with a large enough effect; inconclusive = small, poorly fitted or top-dose-only effect, or another doubt; inactive = no such curve, though single readings can be large; an effect the other way counts as inactive or inconclusive. % is set by controls: 0 for no effect and ±100 for the full control effect; potency is the fitted concentration of half-maximal effect.

SMILES	PLK1 PBD inh	GCN5L2 inh	TDP1 cell CPT	VDR inhibitor	TDP1 cell noCPT	TDP1 inh
Cc1nc2cc(NCc3ccccc3O)ccc2n1Cc1ccccc1	3.36µM*	-20.8%	?	?	?	8.5%
CCCOc1ccc(-c2c(=O)n(OCc3ccc([N+](=O)[O-])cc3)c3ccccc3[n+]2[O-])cc1	?	72.3%	-18.1%	-29.7%	-12.9%	1.8%
COc1ccc(OCCn2c(C)nc3cc(C)c(C)cc32)cc1	nt	-3.8%	14.6µM*	2.9%	20.6µM*	5.7%
CCOC(=O)CSc1nnc(NC(=O)CN2CCCCC2)s1	26.7µM*	-6.5%	?	-28.4%	?	nt
COc1ccc(-c2cnc3c(NC=O)cc(-c4ccc(F)cc4)cn23)cc1OC	-10.6%	nt	0.0058µM*	nt	0.013µM*	nt
O=C(N/N=C/c1sc2ccccc2c1O)c1ccccc1	56.1%	28.4%	0.92µM*	-10.0%	0.651µM*	5.3%
CCC(C)NC(=O)Nc1ccc(Br)cc1 (centres undefined)	-7.8%	5.3%	?	-2.7%	?	0.0%
CCNC(=O)C1(C)CCCN1Cc1ccccc1Cl (centres undefined)	-10.7%	nt	23.1µM*	nt	?	nt
O=C(CSc1ccccc1)Nc1nnc(-c2ccco2)o1	-0.1%	0.2%	2.7%	-1.5%	?	nt
Clc1ccc(-c2nn3c(-c4cccc(Cl)c4)nnc3s2)cc1	nt	-0.1%	nt	nt	nt	2.9%
Cc1ccccc1OCCNc1cc(N2CC(C)NC(C)C2)ccc1[N+](=O)[O-] (centres undefined)	-2.8%	-12.1%	14.6µM*	-8.5%	?	6.9%
C=CCC[C@@H](CCCCC)OC(=O)/C=C/[C@H](O)[C@@H](O)C[C@@H](O)CC=C	7.5%	nt	?	nt	16.4µM*	nt
COc1ccc(CC(=O)Nc2ccc(-c3noc(-c4ccc(Cl)cc4)n3)cc2)cc1	-4.9%	-5.2%	5.17µM*	7.7%	?	5.2%
Cc1cccc(C)c1NC(=O)C1(C)CSCC(=O)N1CCc1ccccc1F (centres undefined)	3.0%	nt	-18.7%	nt	?	nt
Cc1cc(Br)c(OCc2ccc(C(=O)N/N=C3\CC4CC=CC34)cc2)c(Br)c1 (centres undefined)	0.8%	-2.8%	-29.2%	?	14.6µM*	2.7%
CC(=O)c1ccc(NC(=O)c2cc(C)nn2-c2ccccc2)cc1	nt	-6.9%	?	-10.4%	?	3.5%
CCCC(=O)c1ccc(N2CCN(S(=O)(=O)c3ccc(C)cc3)CC2)c(F)c1	-7.8%	-4.5%	?	-1.1%	7.08µM*	6.3%
CCN(CC)S(=O)(=O)c1cccc(-c2nnc(SCC(N)=O)n2C)c1	-5.9%	-1.0%	16.3%	0.4%	1.4%	-2.6%
CCN(C1CCCCC1)S(=O)(=O)CCNC(=O)c1ccc2c(c1)OCO2	3.3%	?	23.1µM*	-5.6%	?	-1.3%
O=C(COc1ccccc1)Nc1ccc(-c2ccc(N3CCOCC3)nn2)cc1	-6.6%	1.2%	?	-24.4%	?	-11.2%[0.505 µM]
COc1cc(C2C(C#N)=C(N)Oc3cc(C)oc(=O)c32)cc2c1OCO2 (centres undefined)	-24.1%	-21.1%	-17.3%	-7.1%	-16.9%	nt
O=C(NCc1ccccc1)C(c1cc2ccccc2o1)n1c(=O)c(-c2cc3ccccc3[nH]2)nc2ccccc21 (centres undefined)	9.1%	nt	?	nt	?	nt
C(#Cc1ccccc1)C[N+]1(CC#Cc2cccc3ccccc23)CCCC1	-7.8%	4.7%	0.651µM*	2.1%	0.058µM*	3.1%
CC[C@H](C)[C@H](NC(=O)[C@H](CCCNC(=N)N)NC(=O)[C@@H](NC(=O)[C@H](CCCNC(=N)N)NC(=O)[C@H](CCCCN)NC(=O)[C@H](CCCNC(=N)N)NC(=O)[C@@H](NC(=O)[C@H](CC(N)=O)NC(=O)[C@@H](N)CS)[C@@H](C)O)[C@@H](C)CC)C(=O)N[C@@H](CCC(N)=O)C(=O)N[C@@H](CCCNC(=N)N)C(=O)NCC(=O)N1CCC[C@H]1C(=O)NCC(=O)N[C@@H](CCCNC(=N)N)C(=O)N[C@@H](C)C(=O)N[C@@H](Cc1ccccc1)C(=O)N[C@H](C(=O)N[C@H](C(=O)N[C@H](C(=O)NCC(=O)N[C@@H](CCCCN)C(=O)O)[C@@H](C)CC)[C@@H](C)O)C(C)C	nt	4.9%	nt	?	nt	20.7%
CC1(c2ccccc2)NC(=O)N(CC(=O)NCCC2=CCCCC2)C1=O (centres undefined)	-22.7%	28.2µM*	-9.4%	-15.4%	-3.0%	2.1%
SMILES	PLK1 PBD inh	GCN5L2 inh	TDP1 cell CPT	VDR inhibitor	TDP1 cell noCPT	TDP1 inh
C[C@@H]1C[C@H]2[C@@H]3CCC4=CC(=O)C=C[C@]4(C)[C@@]3(Cl)[C@@H](O)C[C@]2(C)[C@@]1(OC(=O)c1ccco1)C(=O)CCl	-8.7%	-3.7%	16.4µM*	-11.3%	11.6µM*	nt
COc1ccc(CNC(=O)C(CCSC)NS(=O)(=O)c2ccc3c(c2)oc(=O)n3C)cc1 (centres undefined)	nt	-1.0%	-15.9%	10.7%	-11.6%	0.9%
O=c1c2ccccc2nc2n1C(CSc1ccc(Br)cc1)CN2 (centres undefined)	-4.6%	-4.3%	-14.3%	-4.7%	-23.2%	9.9%
CSc1ccc(CNC(=O)Cn2c(-c3cccs3)cc3cc(F)ccc32)cc1	nt	-4.2%	-27.7%	9.2%	?	2.5%
COCCNc1nc(Oc2ccc(Cl)c(Cl)c2)c2sccc2n1	-0.7%	nt	?	nt	-27.7%	nt
COc1cc(-c2nnc(SCC(=O)Oc3ccccc3Cl)o2)cc(OC)c1OC	nt	-7.9%	-4.1%	6.4%	-3.6%	5.7%
COc1cc(NC(=O)c2cc(-c3ccccc3O)no2)cc(OC)c1OC	nt	-19.3%	2.31µM*	2.4%	1.64µM*	2.6%
O=[N+]([O-])c1ccccc1NCCOc1ccccc1	-8.2%	-7.2%	-7.5%	-17.5%	-2.1%	8.5%
CCCn1c2ccc(C)cc2c2nnc(SCCN3CCOCC3)nc21	-25.2%	-18.5%	?	-13.1%	16.4µM*	nt
Clc1ccccc1CNCCCSc1nnnn1-c1ccccc1	nt	-4.2%	?	9.4%	?	1.6%
COc1ccccc1-c1ccc2ncnc(Nc3ccccc3)c2c1	nt	-8.9%	20.6µM*	-23.6%	-93.8%	nt
CC(=O)Nc1cccc(C(=O)OC(C(=O)c2ccc(C)cc2)c2ccccc2)c1 (centres undefined)	-9.6%	-9.6%	?	-5.3%	?	9.6%
C(=C\c1nc2ccccc2[nH]1)/c1ccccc1	-2.0%	-10.0%	14.6µM*	2.0%	16.4µM*	4.8%
Cn1c(C(=O)Nc2cccc(Cl)c2)cc2c(=O)n(C)c3ccccc3c21	nt	-4.6%	-22.1%	-6.1%	14.6µM*	-1.2%
